We go through 19 compounds from PubChem BioAssay (NCATS).

Where “and” joins values, the source holds several entries; their conditions need not be identical. Identical values can stand only once. Inconclusive results are not listed. Some compounds were tested as several samples or in several runs, with calls that do not always agree. Calls of active or inactive are those of the source. Unless noted, the call rests on the fitted dose curve; in most records, active means well fitted curve in either direction with a large enough effect (not every such curve was filed as active); inconclusive means small, poorly fitted or top-dose-only effect, or another doubt; inactive means flat fitted curve, though single readings scatter. A value given as a limit tells only on which side of the number the result lay.

The nature of test [1]: AP1 Signaling Pathway (AID 357).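 Further: ME-180 reporter cells stimulated with EGF at its EC50 level; on the % scale 0 is the no-effect control and ±100 the full control effect.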 Put shortly:
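Cells are seeded overnight, exposed to compound titrations and an EC50 level of EGF for 5 hours at 37 °C, then loaded with CCF4 dye for 2.5 hours. Beta-lactamase activity under the AP-1 element is read as a blue/green ratio.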

Test [2] concerns the target Cytochrome P450 1A2 (Homo sapiens) (UniProt P05177). As to the kind of experiment: p450-cyp1a2 (AID 410; calls by dose curve; further: potency means the concentration at half of the fitted maximal effect;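 on activity change, negative = inhibition: -100% = full effect of reference inhibitor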). Put shortly: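 Luminescent demethylation readout: Luciferin-ME (100uM, equal to Km) turned over by 20nM CYP1A2 for 60 min at room temperature after NADPH regeneration addition, following 10 min compound preincubation. Normalization used 57 uM furafylline as full inhibition.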

Test [3] in a line: NFAT Signaling Pathway (AID 444).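 Further: carbachol stimulus at about its EC50 of 1 µM final; on the % scale 0 is the no-effect control and ±100 the full control effect.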 The conditions noted are these: Jurkat NFAT-bla M1, carbachol, beta-lactamase ratio, 5 h; at 38 µM (top of the series) unless noted. The procedure, abridged:
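Jurkat cells with NFAT-driven β-lactamase reporter and co-expressed M1 receptor, stimulated with carbachol (final 1 uM, ~EC50), compound titration, 5 h at 37 °C. CCF4 loaded 1 h at RT; 460/530 nm ratio gave %activity and AC50.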

Test [4] is described as follows: Stat Signaling Pathway (AID 446).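 Further: ME-180 cervical cancer cells given 40 pM IL-6 alongside compound; SIE-controlled beta-lactamase reporter measured as 460/530 nm FRET emission ratio; on the % scale 0 is the no-effect control and ±100 the full control effect.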 The conditions noted are these: ME-180 (cervical carcinoma) SIE beta-lactamase reporter, IL-6 stimulated, 5 h; at 38 µM (top of the series) unless noted. The procedure, abridged:
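Emission at 460 and 530 nm (excitation 405 nm) reports SIE-controlled beta-lactamase in ME-180 cells. Cells received compound with 40 pM IL-6 for 5 hrs at 37 C; data scaled between 300 pM IL-6 and 125 nM JAK-inhibitor controls.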

The target in test [5] is Glucocorticoid receptor (Homo sapiens) (UniProt P04150). Description: GR-GFP Redistribution (AID 450;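 active means compounds whose dose series gives a full or clear partial fitted curve of increased nuclear translocation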; further: potency means the concentration at half of the fitted maximal effect). Conditions: U2OS GR-GFP nuclear translocation, laser cytometry, 2 h.
The target is the same in test [6]. As to the kind of experiment: GR-EFC Redistribution (AID 451; calls by dose curve; further: potency means the concentration at half of the fitted maximal effect). Conditions: CHO-K1 GR-EFC translocation, beta-gal luminescence, 2 h. The procedure, abridged: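 CHO-K1 cells expressing nuclear EA and GR-ED fragments of b-gal; compounds titrated up to 46 uM final, 2 h at 37 C. GR nuclear translocation read as complemented b-gal luminescence after 1 h RT detection.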

The target of test [7] is Mitogen-activated protein kinase 10 (Mus musculus) (UniProt Q61831). As to the kind of experiment: JNK3 AlphaScreen Assay (AID 530).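 Further: kinase came from lysate of stimulated human HepG2 cells; signal reports phosphorylation of biotinylated GST-cJun 1-79 at Ser73 with 10 µM ATP; on the % scale 0 is the no-effect control and ±100 the full control effect.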 Put shortly: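 Activity was read by AlphaScreen after JNK3-containing HepG2 lysate (cytokine pre-activated) phosphorylated biotinylated GST-cJun with 10 uM ATP at room temperature. Phospho-Ser73 cJun antibody with Protein-A acceptor beads provided detection.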

Test [8] deals with Lysosomal acid glucosylceramidase (Homo sapiens) (UniProt P04062). Description: Glucocerebrosidase-p2 (AID 348; in the data active means potency below about 10 µM; further: potency means the concentration at half of the fitted maximal effect). The conditions noted are these: purified GBA, blue fluorogenic substrate, 40 min. The procedure, abridged: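 Normal human glucocerebrosidase (0.2 nM) with blue fluorogenic substrate (80 uM final) in citrate/phosphate pH 5.9 with 10mM sodium taurocholate, 0.01% tween-20; 40 min RT, NaOH/glycine stop; fluorescence Ex 365/Em 440; AC50 from a titration from 0.6 nM upwards.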
Chain of Lysosomal acid glucosylceramidase (Homo sapiens) (P04062 whole entry, looked up): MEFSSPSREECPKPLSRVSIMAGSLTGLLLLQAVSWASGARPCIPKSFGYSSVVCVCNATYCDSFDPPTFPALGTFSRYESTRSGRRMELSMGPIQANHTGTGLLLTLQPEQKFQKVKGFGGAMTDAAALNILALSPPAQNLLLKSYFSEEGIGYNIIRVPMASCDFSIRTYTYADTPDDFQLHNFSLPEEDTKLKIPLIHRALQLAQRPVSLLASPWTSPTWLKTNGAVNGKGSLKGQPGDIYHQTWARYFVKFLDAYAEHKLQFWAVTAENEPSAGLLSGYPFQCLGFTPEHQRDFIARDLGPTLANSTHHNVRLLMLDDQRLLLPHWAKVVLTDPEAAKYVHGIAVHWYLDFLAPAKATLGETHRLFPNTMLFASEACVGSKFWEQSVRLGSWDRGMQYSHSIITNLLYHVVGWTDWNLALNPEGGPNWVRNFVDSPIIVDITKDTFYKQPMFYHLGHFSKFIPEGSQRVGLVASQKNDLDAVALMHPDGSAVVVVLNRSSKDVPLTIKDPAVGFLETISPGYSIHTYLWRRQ

Chain of Glucocorticoid receptor (Homo sapiens) (P04150 whole entry, looked up, the tested form may be a part): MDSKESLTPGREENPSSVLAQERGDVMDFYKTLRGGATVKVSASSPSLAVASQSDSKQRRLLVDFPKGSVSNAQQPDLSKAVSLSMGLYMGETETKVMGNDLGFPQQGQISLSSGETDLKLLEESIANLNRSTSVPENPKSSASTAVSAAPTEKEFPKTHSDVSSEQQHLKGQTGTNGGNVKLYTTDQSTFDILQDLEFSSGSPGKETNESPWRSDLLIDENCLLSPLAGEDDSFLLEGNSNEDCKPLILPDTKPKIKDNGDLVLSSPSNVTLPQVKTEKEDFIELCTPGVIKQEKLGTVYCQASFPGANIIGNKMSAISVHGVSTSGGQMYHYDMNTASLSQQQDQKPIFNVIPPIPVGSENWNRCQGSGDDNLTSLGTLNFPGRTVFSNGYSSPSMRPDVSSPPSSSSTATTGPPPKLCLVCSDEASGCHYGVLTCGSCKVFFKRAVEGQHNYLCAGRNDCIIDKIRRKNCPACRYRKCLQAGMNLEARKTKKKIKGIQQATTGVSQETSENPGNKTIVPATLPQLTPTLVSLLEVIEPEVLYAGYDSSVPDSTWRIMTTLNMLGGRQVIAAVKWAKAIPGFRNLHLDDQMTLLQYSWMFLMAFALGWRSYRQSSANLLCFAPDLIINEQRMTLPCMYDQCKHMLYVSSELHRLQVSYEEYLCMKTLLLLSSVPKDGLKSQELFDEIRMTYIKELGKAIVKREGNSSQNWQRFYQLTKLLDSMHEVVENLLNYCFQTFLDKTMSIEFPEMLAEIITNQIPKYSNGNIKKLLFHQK
Chain of Cytochrome P450 1A2 (Homo sapiens) (P05177 whole entry, looked up): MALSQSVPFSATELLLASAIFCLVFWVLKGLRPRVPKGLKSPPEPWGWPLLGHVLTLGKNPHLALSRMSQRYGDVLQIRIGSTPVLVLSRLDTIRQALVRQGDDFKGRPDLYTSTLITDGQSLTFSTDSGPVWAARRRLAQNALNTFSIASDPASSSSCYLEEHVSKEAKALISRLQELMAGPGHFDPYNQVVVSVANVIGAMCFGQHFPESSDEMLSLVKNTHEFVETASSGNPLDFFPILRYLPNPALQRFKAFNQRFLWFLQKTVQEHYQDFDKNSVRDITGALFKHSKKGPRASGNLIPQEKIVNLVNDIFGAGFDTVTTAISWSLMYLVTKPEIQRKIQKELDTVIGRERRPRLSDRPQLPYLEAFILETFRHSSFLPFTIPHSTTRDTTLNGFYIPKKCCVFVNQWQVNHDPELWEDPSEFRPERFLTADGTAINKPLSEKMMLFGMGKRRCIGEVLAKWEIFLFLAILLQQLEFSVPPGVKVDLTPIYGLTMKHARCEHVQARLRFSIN

In the case of `CP(=O)(O)C1=CCNCC1`, the compound was classed as inactive in test [1] and in test [7]. Besides, the Potency entry in test [2] was “inactive”. Further, the activity change, negative = inhibition in test [3] was -1.42% (inactive). Further, the activity, negative = inhibition in test [4] was -9.22% (inactive). Also, the Potency in test [5] and in test [6] was > 46 µM (inactive) throughout.

For the compound `CCC1(C)CC(=O)NC(=O)C1`, the result in test [1] was inactive. Moreover, in test [2], the Potency result is “inactive”. Moreover, the activity change, negative = inhibition in test [3] was -6.48% [at 17.2 µM] (inactive). Besides, the activity, negative = inhibition in test [4] is -0.442% [at 17.2 µM] (inactive). The Potency in test [5] and in test [6] was > 20.6 µM (inactive) throughout.

For `Clc1cc(I)cc(Cl)c1NC1=NCCN1`, the compound was called inactive in test [1]. The figures for the Potency in test [2], in test [5] and in test [6] were 15.8 µM (active), > 46 µM (inactive) and > 46 µM (inactive), respectively. Moreover, in test [3], the activity change, negative = inhibition is -4.12% (inactive). Also, the activity, negative = inhibition in test [4] was -14.2% (inactive).

For `O=S1(=O)N(CCN2CC=C(c3c[nH]c4cc(F)ccc34)CC2)c2cccc3c2N1CCC3`, the call in test [1] was inactive. The values for the Potency in test [2], in test [5] and in test [6] were 3.98 µM (active), > 46 µM (inactive) and > 46 µM (inactive), respectively. In addition, the activity change, negative = inhibition in test [3] was -17.5% (inactive). Moreover, in test [4], the activity, negative = inhibition was 22.3% (inactive).

As to `CCC(=O)O[C@@](Cc1ccccc1)(c1ccccc1)[C@@H](C)CN(C)C`, the compound was classed as inactive in test [1] and in test [7]. The Potency entry in test [2] is “inactive”. For the same compound, in test [3], the activity change, negative = inhibition was -25.8% [at 17.2 µM] (inactive). Moreover, the activity, negative = inhibition in test [4] was 5.74% [at 17.2 µM] (inactive).

On to `NC(=O)CI`, for which, in test [1], the result was inactive. The Potency in test [2] was 31.6 µM (active). Besides, the activity change, negative = inhibition in test [3] was 6.62% (inactive).

Turning to `N#CCCN`, in test [1], the call was inactive. For the same compound, in test [2], the Potency result is “inactive”. The activity change, negative = inhibition in test [3] was 7.43% (inactive). Also, the activity, negative = inhibition in test [4] is 20.4% (inactive). Besides, the Potency in test [5] and in test [6] was > 46 µM (inactive) in each case.

Regarding `NNC(=O)c1ccc(O)cc1`, in test [1], the call was inactive. Further, the Potency entry in test [2] is “inactive”. In addition, the activity change, negative = inhibition in test [3] is -6.3% (inactive). Also, the activity, negative = inhibition in test [4] is 13.1% (inactive). The Potency in test [5] and in test [6] was > 46 µM (inactive) each time.

As to `COc1ccc2[nH]cc(CCN)c2c1`, the call in test [1] and in test [7] was inactive. In addition, the results for the Potency in test [2], in test [5] and in test [6] were 1.58 µM (active), > 46 µM (inactive) and > 46 µM (inactive), respectively. In addition, the activity change, negative = inhibition in test [3] is -0.77% (inactive). For the same compound, the activity, negative = inhibition in test [4] was -1.18% (inactive).

For `CC(C)NP(=O)(NC(C)C)OP(=O)(NC(C)C)NC(C)C`, the result in test [1] and in test [7] was inactive. Also, the Potency entry in test [2] is “inactive”. Besides, the activity change, negative = inhibition in test [3] is -0.786% (inactive). For the same compound, the activity, negative = inhibition in test [4] was -17.3% (inactive). For the same compound, the Potency in test [5] and in test [6] was > 46 µM (inactive) in each case.

`c1cc2c(c(NC3=NCCN3)c1)CCCC2`: the Potency was > 11.4 µM (inactive) in test [8], > 46 µM (inactive) in test [5] and > 9.22 µM (inactive) in test [6]. In addition, the results for the activity change, negative = inhibition in test [1], in test [2] and in test [3] were 7.07% [at 7.69 µM] (inactive), -17.1% [at 11.4 µM] (inactive) and -5.58% [at 7.69 µM] (inactive), respectively. The activity, negative = inhibition in test [4] is 4.34% [at 7.69 µM] (inactive).

Regarding `CN1CCC(c2c[nH]c3ccc(O)cc23)CC1`, the call in test [1] and in test [7] was inactive. Besides, the Potency in test [2] is 31.6 µM (active); in test [5], > 46 µM (inactive); in test [6], > 46 µM (inactive). In test [3], the activity change, negative = inhibition is -5.82% (inactive). For the same compound, the activity, negative = inhibition in test [4] was -0.0693% (inactive).

With `c1ccc2c(N3CCNCC3)cccc2c1`, the result in test [1] was inactive. Further, the results for the Potency in test [2], in test [5] and in test [6] were 10 µM (active), > 46 µM (inactive) and > 46 µM (inactive), respectively. In addition, the activity change, negative = inhibition in test [3] was -26.6% (inactive). The activity, negative = inhibition in test [4] was -46.5% (inactive).

Turning to `CCCN(CCC)[C@@H]1CCc2cccc(O)c2C1`, the call in test [1] and in test [7] was inactive. The Potency result is “inactive and 31.6 µM (active)” in test [2]; > 46 µM (inactive) in test [5]; > 46 µM (inactive) in test [6]. In test [3], the activity change, negative = inhibition is -1.36% (inactive). In test [4], the activity, negative = inhibition is -0.802% (inactive).

As to `O=[N+]([O-])c1cc(O)c(O)c([N+](=O)[O-])c1`, the call in test [1] was inactive. Besides, the Potency entry in test [2] was “inactive”. Moreover, in test [3], the activity change, negative = inhibition was 3.02% (inactive). In addition, the activity, negative = inhibition in test [4] was 48.1% (inactive). The Potency in test [5] and in test [6] was > 46 µM (inactive) in each case.

For the compound `CN(N=O)c1ccc(O)c(O)c1`, the outcome in test [1] was inactive. Besides, the Potency entry in test [2] is “inactive”. For the same compound, in test [3], the activity change, negative = inhibition was 0.97% (inactive). Further, the Potency in test [5] and in test [6] was > 46 µM (inactive) in each case.

On to `CCS(=O)(=O)Nc1cccc(C(=C2CCCCC2)c2cnc[nH]2)c1`, for which, in test [1], the result was inactive. Moreover, the Potency in test [2] is 0.316 µM (active); in test [5], > 46 µM (inactive); in test [6], > 46 µM (inactive). In addition, in test [3], the activity change, negative = inhibition is 4.67% (inactive). The activity, negative = inhibition in test [4] was -26.3% (inactive).

With `NCCc1c[nH]c2ccc(C(N)=O)cc12`, the outcome in test [1] was inactive. Further, the Potency in test [2] is 6.31 µM (active) and 1.26 µM (active); in test [5], > 46 µM (inactive); in test [6] it was > 46 µM (inactive). For the same compound, the activity change, negative = inhibition in test [3] is 4.42% (inactive). Also, the activity, negative = inhibition in test [4] was 4.94% (inactive).

Turning to `Cc1[nH]c2ccc(O)cc2c1CCN`, the call in test [1] and in test [7] was inactive. The Potency in test [2] was 31.6 µM (active); in test [5], > 46 µM (inactive); in test [6], > 46 µM (inactive). In addition, the activity change, negative = inhibition in test [3] was 10.3% (inactive). Besides, in test [4], the activity, negative = inhibition is 6.41% (inactive).
